# According to PubChem BioAssay AID1159580 (chemical genetic matrix, 2015):
# Out of some 5,500 compounds screened, about 2,000 (36%) were called active. Inconclusive results (about 18%) are left out. No stated cut-off is given here; in the data, active means normalized growth mostly below about 0.91 (no sharp cut-off); inconclusive means no clear call, values can overlap the other calls; inactive means mostly above about 0.92. This is one part of the list.
# Assay: chemical genetic growth profiling, strain panel (AID 1159580);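 further: tested at 20 µM; growth read once vehicle control cultures reached saturation at 30 °C; 1 = growth at the plate median or of vehicle wells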
# Conditions: growth OD
smiles,measurement,setting,value
COc1ccc2c(c1)O[C@@H]1COc3cc(OC)c(OC)cc3[C@@H]1C2=O,normalized growth,"S. cerevisiae deletion strains, locus YJR043C, strain POL32, stronger effect = lower value",0.719 (active)
same,normalized growth,"S. cerevisiae deletion strains, locus YJR066W, strain TOR1, stronger effect = lower value",0.92 (inactive)
same,normalized growth,"S. cerevisiae deletion strains, locus YJR075W, strain HOC1, stronger effect = lower value",0.776 (active)
same,normalized growth,"S. cerevisiae deletion strains, locus YKL009W, strain mrt4, stronger effect = lower value",1.01 (inactive)
same,normalized growth,"S. cerevisiae deletion strains, locus YKL068W, stronger effect = lower value",0.984 (inactive)
same,normalized growth,"S. cerevisiae deletion strains, locus YKL085W, strain MDH1 (second series), stronger effect = lower value",0.984 (inactive)
same,normalized growth,"S. cerevisiae deletion strains, locus YKL085W, strain MDH1, stronger effect = lower value",0.984 (inactive)
same,normalized growth,"S. cerevisiae deletion strains, locus YKL160W, strain elf1, stronger effect = lower value",0.428 (active)
same,normalized growth,"S. cerevisiae deletion strains, locus YKR001C, strain vps1, stronger effect = lower value",0.912 (inactive)
same,normalized growth,"S. cerevisiae deletion strains, locus YKR026C, strain gcn3, stronger effect = lower value",0.992 (inactive)
same,normalized growth,"S. cerevisiae deletion strains, locus YKR091W, strain srl3, stronger effect = lower value",0.988 (inactive)
same,normalized growth,"S. cerevisiae deletion strains, locus YLL001W, strain dnm1, stronger effect = lower value",0.794 (active)
same,normalized growth,"S. cerevisiae deletion strains, locus YLL026W, stronger effect = lower value",0.557 (active)
same,normalized growth,"S. cerevisiae deletion strains, locus YLL041C, strain sdh2, stronger effect = lower value",0.674 (active)
same,normalized growth,"S. cerevisiae deletion strains, locus YLR027C, strain aat2, stronger effect = lower value",0.445 (active)
same,normalized growth,"S. cerevisiae deletion strains, locus YLR039C, strain RIC1, stronger effect = lower value",0.914 (inactive)
same,normalized growth,"S. cerevisiae deletion strains, locus YLR058C, strain SHM2, stronger effect = lower value",0.9 (inactive)
same,normalized growth,"S. cerevisiae deletion strains, locus YLR102C, strain apc9, stronger effect = lower value",0.696 (active)
same,normalized growth,"S. cerevisiae deletion strains, locus YLR113W, strain HOG1, stronger effect = lower value",0.983 (inactive)
same,normalized growth,"S. cerevisiae deletion strains, locus YLR221C, strain rsa3, stronger effect = lower value",0.377 (active)
same,normalized growth,"S. cerevisiae deletion strains, locus YLR258W, strain gsy2, stronger effect = lower value",0.705 (active)
same,normalized growth,"S. cerevisiae deletion strains, locus YLR262C, strain YPT6 (second series), stronger effect = lower value",0.994 (inactive)
same,normalized growth,"S. cerevisiae deletion strains, locus YLR262C, strain YPT6, stronger effect = lower value",0.928 (inactive)
same,normalized growth,"S. cerevisiae deletion strains, locus YLR268W, strain sec22, stronger effect = lower value",0.739 (active)
same,normalized growth,"S. cerevisiae deletion strains, locus YLR320W, strain mms22, stronger effect = lower value",0.228 (active)
same,normalized growth,"S. cerevisiae deletion strains, locus YLR342W, strain FKS1, stronger effect = lower value",0.665 (active)
same,normalized growth,"S. cerevisiae deletion strains, locus YLR357W, strain rsc2, stronger effect = lower value",0.932 (inactive)
same,normalized growth,"S. cerevisiae deletion strains, locus YLR370C, strain arc18, stronger effect = lower value",0.984 (inactive)
same,normalized growth,"S. cerevisiae deletion strains, locus YLR371W, strain rom2, stronger effect = lower value",0.854 (active)
same,normalized growth,"S. cerevisiae deletion strains, locus YLR384C, strain iki3, stronger effect = lower value",1.01 (inactive)
same,normalized growth,"S. cerevisiae deletion strains, locus YLR418C, strain cdc73, stronger effect = lower value",0.546 (active)
same,normalized growth,"S. cerevisiae deletion strains, locus YML016C, strain PPZ1, stronger effect = lower value",0.84 (active)
same,normalized growth,"S. cerevisiae deletion strains, locus YML032C, strain rad52, stronger effect = lower value",0.521 (active)
same,normalized growth,"S. cerevisiae deletion strains, locus YML120C, strain ndi1, stronger effect = lower value",0.59 (active)
same,normalized growth,"S. cerevisiae deletion strains, locus YML124C, strain tub3, stronger effect = lower value",0.874 (active)
same,normalized growth,"S. cerevisiae deletion strains, locus YMR058W, strain fet3, stronger effect = lower value",0.537 (active)
same,normalized growth,"S. cerevisiae deletion strains, locus YMR078C, strain ctf18, stronger effect = lower value",0.373 (active)
same,normalized growth,"S. cerevisiae deletion strains, locus YMR125W, strain sto1, stronger effect = lower value",0.612 (active)
same,normalized growth,"S. cerevisiae deletion strains, locus YMR129W, stronger effect = lower value",0.908 (active)
same,normalized growth,"S. cerevisiae deletion strains, locus YMR205C, strain PFK2, stronger effect = lower value",0.23 (active)
same,normalized growth,"S. cerevisiae deletion strains, locus YMR223W, strain ubp8, stronger effect = lower value",0.78 (active)
same,normalized growth,"S. cerevisiae deletion strains, locus YMR231W, strain pep5, stronger effect = lower value",0.991 (inactive)
same,normalized growth,"S. cerevisiae deletion strains, locus YMR263W, strain SAP30, stronger effect = lower value",0.922 (inactive)
same,normalized growth,"S. cerevisiae deletion strains, locus YMR307W, strain GAS1, stronger effect = lower value",0.909 (inactive)
same,normalized growth,"S. cerevisiae deletion strains, locus YNL067W, strain RPL9B, stronger effect = lower value",0.858 (active)
same,normalized growth,"S. cerevisiae deletion strains, locus YNL071W, strain lat1, stronger effect = lower value",0.246 (active)
same,normalized growth,"S. cerevisiae deletion strains, locus YNL153C, strain GIM3, stronger effect = lower value",0.597 (active)
same,normalized growth,"S. cerevisiae deletion strains, locus YNL183C, strain NPR1, stronger effect = lower value",0.927 (inactive)
same,normalized growth,"S. cerevisiae deletion strains, locus YNL209W, strain ssb2, stronger effect = lower value",1.01 (inactive)
same,normalized growth,"S. cerevisiae deletion strains, locus YNL233W, strain BNI4, stronger effect = lower value",0.427 (active)
same,normalized growth,"S. cerevisiae deletion strains, locus YNL248C, strain rpa49, stronger effect = lower value",0.814 (active)
same,normalized growth,"S. cerevisiae deletion strains, locus YNL250W, strain rad50, stronger effect = lower value",0.936 (inactive)
same,normalized growth,"S. cerevisiae deletion strains, locus YNL271C, strain bni1, stronger effect = lower value",0.963 (inactive)
same,normalized growth,"S. cerevisiae deletion strains, locus YNL298W, strain CLA4, stronger effect = lower value",0.97 (inactive)
same,normalized growth,"S. cerevisiae deletion strains, locus YNL307C, strain MCK1, stronger effect = lower value",0.183 (active)
same,normalized growth,"S. cerevisiae deletion strains, locus YNL322C, strain KRE1 (second series), stronger effect = lower value",0.761 (active)
same,normalized growth,"S. cerevisiae deletion strains, locus YNR049C, strain mso1, stronger effect = lower value",0.951 (inactive)
same,normalized growth,"S. cerevisiae deletion strains, locus YNR052C, strain pop2, stronger effect = lower value",0.948 (inactive)
same,normalized growth,"S. cerevisiae deletion strains, locus YOL012C, strain htz1",0.241 (inactive)
same,normalized growth,"S. cerevisiae deletion strains, locus YOL147C, strain pex11, stronger effect = lower value",0.25 (active)
same,normalized growth,"S. cerevisiae deletion strains, locus YOR001W, strain rrp6, stronger effect = lower value",0.689 (active)
same,normalized growth,"S. cerevisiae deletion strains, locus YOR061W, strain CKA2, stronger effect = lower value",0.967 (inactive)
same,normalized growth,"S. cerevisiae deletion strains, locus YOR069W, strain VPS5, stronger effect = lower value",0.905 (active)
same,normalized growth,"S. cerevisiae deletion strains, locus YOR070C, strain gyp1, stronger effect = lower value",0.528 (active)
same,normalized growth,"S. cerevisiae deletion strains, locus YOR080W, strain dia2, stronger effect = lower value",0.839 (active)
same,normalized growth,"S. cerevisiae deletion strains, locus YOR083W, strain WHI5, stronger effect = lower value",0.916 (inactive)
same,normalized growth,"S. cerevisiae deletion strains, locus YOR106W, strain vam3, stronger effect = lower value",0.871 (inactive)
same,normalized growth,"S. cerevisiae deletion strains, locus YOR136W, strain idh2, stronger effect = lower value",0.767 (active)
same,normalized growth,"S. cerevisiae deletion strains, locus YOR144C, strain elg1, stronger effect = lower value",0.573 (active)
same,normalized growth,"S. cerevisiae deletion strains, locus YOR184W, strain ser1, stronger effect = lower value",0.896 (inactive)
same,normalized growth,"S. cerevisiae deletion strains, locus YOR231W, strain MKK1, stronger effect = lower value",0.977 (inactive)
same,normalized growth,"S. cerevisiae deletion strains, locus YOR265W, strain rbl2, stronger effect = lower value",0.797 (active)
same,normalized growth,"S. cerevisiae deletion strains, locus YOR270C, strain vph1, stronger effect = lower value",0.593 (active)
same,normalized growth,"S. cerevisiae deletion strains, locus YOR290C, strain snf2, stronger effect = lower value",0.315 (active)
same,normalized growth,"S. cerevisiae deletion strains, locus YOR316C, strain cot1, stronger effect = lower value",0.771 (active)
same,normalized growth,"S. cerevisiae deletion strains, locus YPL051W, strain arl3, stronger effect = lower value",0.803 (active)
same,normalized growth,"S. cerevisiae deletion strains, locus YPL055C, strain LGE1, stronger effect = lower value",0.775 (inactive)
same,normalized growth,"S. cerevisiae deletion strains, locus YPL078C, strain atp4, stronger effect = lower value",0.635 (active)
same,normalized growth,"S. cerevisiae deletion strains, locus YPL106C, strain sse1, stronger effect = lower value",1.04 (inactive)
same,normalized growth,"S. cerevisiae deletion strains, locus YPL240C, strain hsp82, stronger effect = lower value",0.714 (active)
same,normalized growth,"S. cerevisiae deletion strains, locus YPL256C, strain CLN2, stronger effect = lower value",1.01 (inactive)
same,normalized growth,"S. cerevisiae deletion strains, locus YPR119W, strain clb2, stronger effect = lower value",0.731 (active)
same,normalized growth,"S. cerevisiae deletion strains, locus YPR141C, strain kar3, stronger effect = lower value",0.959 (inactive)
same,normalized growth,"S. cerevisiae deletion strains, locus YPR163C, strain tif3, stronger effect = lower value",0.438 (active)
same,normalized growth,"S. cerevisiae deletion strains, locus YPR167C, strain met16, stronger effect = lower value",0.886 (active)
same,normalized growth,"S. cerevisiae deletion strains, strain wtn01, stronger effect = lower value",0.686 (active)
same,normalized growth,"S. cerevisiae strains, strain wild type, stronger effect = lower value",0.753 (active)
